Shown are actives, neighbours in structure and some others; about 12% of the full set was active somewhere.
HP1b chromo inh – inhibitors of HP1-beta chromodomain binding to methylated histone tails; AID 540317; P83916; AlphaScreen HP1-beta / biotin-H3K9me3 peptide binding; Potency, µM (series often up to 114 µM), inactives show at the top dose activity change, negative = inhibition, most hits filed as inhibitors; hit rate 0.56% among 390,000; further: nearly all actives have a fitted effect of over 70% in size
Target sequence (P83916 whole entry, looked up): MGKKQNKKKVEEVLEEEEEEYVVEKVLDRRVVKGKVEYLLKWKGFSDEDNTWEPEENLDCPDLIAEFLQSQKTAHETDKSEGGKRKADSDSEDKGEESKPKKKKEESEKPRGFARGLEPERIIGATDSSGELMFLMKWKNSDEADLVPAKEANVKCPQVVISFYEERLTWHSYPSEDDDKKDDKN
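AlphaScreen: HP1-beta (50 nM) preformed 30 min with biotin-H3(1-18)K9me3 peptide (50 nM) in PBS pH 7.4, 0.01% Tween-20. Compound added for 30 min at RT, then streptavidin donor/nickel chelate acceptor beads (10 ug/mL) for 30 min.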
Sfp inh – blocks B. subtilis Sfp PPTase activity | Biochemical Sfp PPTase activity, qHTS | Potency, µM, for inactives: largest response in the series, negative = inhibition, usual class: inhibitors | hit rate 3.5% among 310,000;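 further: the enzyme is Sfp with the accession as filed and its product quenches rhodamine fluorescence; 0% = enzyme reaction without inhibitor and -100% = no enzyme wells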
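Sfp 15 nM + cpd, 15 min RT; start w/ rhodamine-CoA 5 uM, BHQ-2-YbbR 12.5 uM (final); 50 mM Hepes pH 7.6, 10 mM MgCl2, 0.01% NP-40, 0.01% BSA; read 525/598 nm at 0 and 30 min.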
JMJD2A Tudor – inhibitors of human JMJD2A Tudor domain | hit rate 4.4% among 390,000 | AID 504339 | O75164 | Potency, µM (doses to about 114 µM), inactives show at the top dose activity change, negative = inhibition, most hits filed as inhibitors | AlphaScreen JMJD2A-Tudor / H3K4me3 peptide binding; further: on the % scale 0 is the no-effect control and ±100 the full control effect; nearly all actives have a fitted effect of over 50% in size
G9a block – inhibitors of human histone lysine methyltransferase G9a; hit rate 8.8% among 350,000; Potency, µM (series often up to 102 µM), without a hit: at the top dose activity, negative = inhibition, usual class: inhibitors; G9a H3K9 monomethylation, AlphaScreen, 2 h; further: on the % scale 0 is the no-effect control and ±100 the full control effect; nearly all actives have a fitted effect of over 75% in size
Target sequence (Q96KQ7 913-1193 limits assumed): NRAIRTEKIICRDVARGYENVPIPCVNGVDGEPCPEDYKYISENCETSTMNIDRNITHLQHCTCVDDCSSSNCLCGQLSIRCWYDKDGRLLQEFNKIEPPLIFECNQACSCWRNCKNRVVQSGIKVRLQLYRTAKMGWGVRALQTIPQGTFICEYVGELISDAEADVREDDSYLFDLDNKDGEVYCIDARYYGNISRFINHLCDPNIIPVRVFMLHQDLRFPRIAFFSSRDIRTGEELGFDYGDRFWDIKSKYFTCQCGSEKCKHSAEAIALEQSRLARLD
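G9a (20 nM) preincubated 15 min RT with compounds, then 500 nM biotinylated H3K9 peptide and 20 uM SAM added; 2 h RT reaction. Monomethyl-H3K9 product detected by AlphaScreen with anti-H3K9me1 antibody, streptavidin donor and anti-rabbit IgG acceptor beads.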
L3MBTL1 inh – blocks human L3MBTL1; Q9Y468; AlphaScreen L3MBTL1–H3K9me1 peptide binding; Potency, µM (series often up to 57.1 µM), inactives show top-dose activity, negative = inhibition, actives largely listed as inhibitors; hit rate 0.66% among 230,000; further: on the % scale 0 is the no-effect control and ±100 the full control effect; nearly all actives have a fitted effect of over 60% in size
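L3MBTL1 (50 nM) pre-complexed 30 min with biotinylated H3(1-15)K9me1 peptide (75 nM), then compounds added for 30 min at room temperature; AlphaScreen streptavidin donor/nickel chelate acceptor beads (10 ug/mL final) read after 30 min dark incubation.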
BAZ2B inh – inhibitors of human BAZ2B bromodomain; hit rate 4.4% among 360,000; AlphaScreen BAZ2B-H3K14Ac peptide displacement; Potency, µM (top dose mostly 114 µM), for the others: top-dose activity change, negative = inhibition, hits mostly inhibitors; AID 504333; further: on the % scale 0 is the no-effect control and ±100 the full control effect; nearly all actives have a fitted effect of over 60% in size
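Inhibition is scored as reduced AlphaScreen emission. The BAZ2B/b-H3(5-23)K14Ac complex (50 nM each) in PBS pH 7.4, 0.01% Tween-20 meets compound (up to 110 uM) for 30 min at RT before bead addition.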
Active calls of the source: *; [ ] = remark or other dose. The call rests on the fitted dose curve; in most records, active means well fitted curve in the direction sought with a large enough effect; inconclusive means small, poorly fitted or top-dose-only effect, or another doubt; inactive means no such curve, though single readings can be large; an effect the other way counts as inactive or inconclusive. Potency means the concentration at half of the fitted maximal effect.

What do the screens show for `O=C(C1CCCCC1)N(Cc1cccnc1)c1nc2c(F)cc(F)cc2s1`?
HP1b chromo inh: 37%; JMJD2A Tudor: 1%; G9a block: -18%[59 µM]; BAZ2B inh: inconclusive

How did Cc1ccc(NNC(=O)c2ccno2)cc1C do in these assays?
HP1b chromo inh: -3%; Sfp inh: -17%; JMJD2A Tudor: 79µM*; G9a block: 6.3µM*; L3MBTL1 inh: 5%; BAZ2B inh: 1%

Results for Cc1sc(NC(=O)CSc2n[nH]c(N)n2)c(C#N)c1C ?
HP1b chromo inh: -3%[57 µM]; JMJD2A Tudor: -31%

Results for CC(=O)c1c(C)[nH]c(C(=O)CSc2nnc(NC3CC3)s2)c1C ?
HP1b chromo inh: 64%; JMJD2A Tudor: -11%; G9a block: 50µM*; L3MBTL1 inh: 8%; BAZ2B inh: -23%

How did Cc1cccc(NC(=O)CCC(=O)OCC(=O)c2ccc(Oc3ccc([N+](=O)[O-])cc3)cc2)c1 do in these assays?
HP1b chromo inh: -4%; Sfp inh: -7%; JMJD2A Tudor: -19%; G9a block: 8.9µM*; L3MBTL1 inh: 2%; BAZ2B inh: -4%

What do the screens show for `O=C(O)c1ccccc1Nc1ccc([N+](=O)[O-])cc1`?
HP1b chromo inh: 41%; Sfp inh: 17%; JMJD2A Tudor: -9%; G9a block: inconclusive; L3MBTL1 inh: 1%; BAZ2B inh: -30%

What do the screens show for `Cc1cc(N2CCN(c3ccc(C(F)(F)F)cc3[N+](=O)[O-])CC2)c2ccccc2n1`?
HP1b chromo inh: -26%; Sfp inh: 71µM*; JMJD2A Tudor: 45µM*; L3MBTL1 inh: -16%; BAZ2B inh: 25µM*

How did CC(C)(C)NC(=O)CN(C(=O)CS(=O)CC(=O)Nc1ccc(F)cc1)c1ccc2c(c1)OCCO2 (stereo unspecified) do in these assays?
HP1b chromo inh: 30%; Sfp inh: 7%; JMJD2A Tudor: 0%; G9a block: -26%; L3MBTL1 inh: -20%; BAZ2B inh: 0%

Results for CCN(CC(=O)Nc1ccc(OC)cc1)C(=O)c1ccc2c(c1)NC(=O)CS2 ?
HP1b chromo inh: -5%; JMJD2A Tudor: -16%; G9a block: 45µM*; L3MBTL1 inh: 3%; BAZ2B inh: 5%

What do the screens show for `CCCc1nc(NCc2ccccc2)c(C#N)c2c1CCCC2`?
HP1b chromo inh: 117%; Sfp inh: -27%; JMJD2A Tudor: 22%; G9a block: 97%; L3MBTL1 inh: 15%; BAZ2B inh: 41%

What do the screens show for `CC(C)(C)CC(=O)NCC(c1ccc2c(c1)OCO2)N1CCOCC1` (stereo unspecified)?
HP1b chromo inh: 33%[57 µM]; JMJD2A Tudor: 2%; G9a block: 25%[59 µM]; BAZ2B inh: 7%

Results for CC(=O)c1c(N2CCN(C(=O)c3ccco3)CC2)nc(=S)n(-c2ccccc2)c1C ?
HP1b chromo inh: 13%; Sfp inh: 17%; JMJD2A Tudor: -3%; G9a block: 10%[59 µM]; L3MBTL1 inh: 5%; BAZ2B inh: 9%

How did O=C(CNc1ccc(Cl)cc1)c1ccc(Br)cc1 do in these assays?
HP1b chromo inh: 45%; Sfp inh: 7%; JMJD2A Tudor: 0%; G9a block: -45%; L3MBTL1 inh: 8%; BAZ2B inh: -8%

How did O=C(NC(=S)NNC(=O)c1ccccc1O)c1ccccc1 do in these assays?
HP1b chromo inh: 6%; Sfp inh: 10%; JMJD2A Tudor: 32µM*; G9a block: 32µM*; BAZ2B inh: inconclusive

Results for COc1ccc(C(C#N)N2CCCCCC2)cc1OC (stereo unspecified) ?
HP1b chromo inh: 43%; Sfp inh: 2%; JMJD2A Tudor: -1%; G9a block: -8%; L3MBTL1 inh: 2%; BAZ2B inh: -4%

How did COc1ccccc1Nc1c2c(nc3ccc(NC(=O)c4ccc(OC)c(OC)c4)cc13)CCCC2 do in these assays?
HP1b chromo inh: -17%; JMJD2A Tudor: inconclusive; G9a block: 14µM*; BAZ2B inh: inconclusive

How did CC(Sc1n[nH]c(-c2cccs2)n1)C(=O)N1CCCC1 (stereo unspecified) do in these assays?
HP1b chromo inh: 31%; JMJD2A Tudor: -20%; L3MBTL1 inh: 28%

How did Cc1ccc(/C=N/NC(=O)Cn2cnc3ccccc32)o1 do in these assays?
HP1b chromo inh: 24%; Sfp inh: -65%; JMJD2A Tudor: -9%; L3MBTL1 inh: -3%; BAZ2B inh: -26%

How did Cc1cc(C)cc(NC(=O)C2CCC(CNS(=O)(=O)c3ccc4c(c3)C(C)(C)C(=O)N4C)CC2)c1 (stereo unspecified) do in these assays?
HP1b chromo inh: 33%; JMJD2A Tudor: -21%; G9a block: -37%[59 µM]; BAZ2B inh: -19%

Results for COc1ccc(C(CNC(=O)C(CCSC)NC(=O)c2ccccc2OC)N2CCCCC2)cc1 (stereo unspecified) ?
HP1b chromo inh: 5%; Sfp inh: 7%; JMJD2A Tudor: -22%; G9a block: 32µM*; BAZ2B inh: -26%

Results for COc1ccc(-c2ccc(S(=O)(=O)N3CCOCC3)cc2)cc1 ?
HP1b chromo inh: 29%; Sfp inh: 10%; JMJD2A Tudor: -3%; G9a block: 6%[12.7 µM]; L3MBTL1 inh: 3%[11.4 µM]; BAZ2B inh: -1%

Results for CCOC(=O)c1sc(NC(=O)CSc2nnc(Cc3ccccc3)o2)c(C#N)c1C ?
HP1b chromo inh: inconclusive; Sfp inh: 3.2µM*; JMJD2A Tudor: 56µM*; G9a block: inconclusive; L3MBTL1 inh: 7%[11.4 µM]; BAZ2B inh: inconclusive

How did COc1ccccc1-n1c(SCC(=O)N2CCc3ccccc32)nc2c(c1=O)SCC2 do in these assays?
HP1b chromo inh: 14%; Sfp inh: 79µM*; JMJD2A Tudor: -29%; G9a block: -2%[59 µM]; L3MBTL1 inh: -16%; BAZ2B inh: -4%

How did CC1CCCC(N2CCN(C(=O)c3ccc([N+](=O)[O-])cc3)CC2)C1 (stereo unspecified) do in these assays?
HP1b chromo inh: inconclusive; Sfp inh: -14%; JMJD2A Tudor: 22µM*; G9a block: 22µM*; L3MBTL1 inh: 2%; BAZ2B inh: 56µM*

Results for O=C(N/N=C/c1cccc2nccnc12)c1ccccc1O ?
HP1b chromo inh: 61%; Sfp inh: inconclusive; JMJD2A Tudor: -13%[11.4 µM]; G9a block: 13%; L3MBTL1 inh: inconclusive; BAZ2B inh: 28µM*

How did CCN(CC)CCN(C(=O)c1ccc(N2C(=O)CCC2=O)cc1)c1nc2cc3c(cc2s1)OCCO3 do in these assays?
HP1b chromo inh: 13%[57 µM]; Sfp inh: inconclusive; JMJD2A Tudor: -32%; G9a block: 50µM*
